# Source: paper PMC4552634, “A New Set of Chemical Starting Points with Plasmodium falciparum Transmission-Blocking Potential for Antimalarial Drug Discovery” (PLoS ONE, 2015)
# Like-named read-outs stand apart in the source and are kept apart here. About 3,200 (25%) of roughly 13,000 compounds showed an effect of 50% or more. This is one part of the list.
# System: P. falciparum stage V gametocytes
# Set-up: BacTiter-Glo ATP luminescence viability of purified stage V gametocytes in 384-well plates, per cent inhibition versus DMSO
# Conditions: 48 h, 5 µM, inhibitor
SMILES,% Inhibition,% Inhibition (% Inhibition)
CCOc1ccccc1C1C(C(=O)C(C)(C)C)N2c3ccc(Br)cc3C=CC2C12C(=O)c1ccccc1C2=O (stereo not shown) [TCMDC-125079],103.1%,
Cc1ccc(NC(=O)c2ccc(NCCCN3CC(C)CC(C)C3)c([N+](=O)[O-])c2)cc1F (stereo not shown) [TCMDC-125684],-7.765%,
COc1cccc(C(O)CNc2ccnc(Nc3ccc(Cl)cc3)n2)c1 (stereo not drawn) [TCMDC-136575],5.772%,
CCN(CC)CCN(Cc1ccc(-c2ccc(Cl)cc2)cc1)C(=O)Cn1c(CCc2cccc(F)c2F)nc(=O)c2ccccc21 [TCMDC-141054],39.4%,
C(=N\Nc1nccc2sc(-c3cccnc3)cc12)/c1ccncc1 [TCMDC-135305],-45.13%,
CCNc1cc(C(=O)N[C@@H](Cc2ccccc2)[C@H](O)CNC2CCC(C)(C)C2)cc(N2CCCCS2(=O)=O)c1 (stereo partly shown) [TCMDC-135302],9.387%,
CCCc1cc(NC2CCN(C)CC2)nc(Nc2ccc(F)cc2)n1 [TCMDC-134004],57.16%,
CCC1CN2CCc3c([nH]c4ccc(OC)cc34)C2CC1CC1NCCc2cc(OC)c(OC)cc21 (stereo not drawn) [TCMDC-142010],-39.55%,
COC(=O)c1ccc(CC(C)NCC(O)c2cccc(C(F)(F)F)c2)cc1 (stereo not shown) [TCMDC-131438],,6.787%
O=C(Nc1ccc(C(F)(F)F)cc1)c1cccc(S(=O)(=O)NC2CCN(CC3CCCCC3)CC2)c1 [TCMDC-133671],8.091%,
COC(=O)c1ccc(C[C@@H](C)NC[C@H](O)c2cccc(C(F)(F)F)c2)cc1 [TCMDC-131475],,15.4%
COc1ccccc1-c1csc(C(=O)NC2CCCCN(Cc3ccc(C(C)(C)C)cc3)C2)c1 (stereo not drawn) [TCMDC-134516],70.05%,
CC1CN(Cc2cccc(-c3ccc(-c4nc5cc(F)ccc5[nH]4)cc3)c2)CC(C)O1.O=C(O)C(F)(F)F (stereo not shown) [TCMDC-133818],13.23%,
COC(=O)c1ccc(C[C@@H](C)NC[C@H](O)c2cccc(C(F)(F)F)c2)cc1 [TCMDC-131458],,35.35%
O=C(/C=C/c1ccc(Cl)c(Cl)c1)N1CCC(CN2CCC(Cc3c[nH]c4ccccc34)CC2)CC1 [TCMDC-140143],-20.89%,
Cc1cc(C2CCN(CCCCNC(=O)c3ccc(-c4ccc(C(F)(F)F)cc4)cc3)CC2)c(C)cc1OCC(N)=O [TCMDC-138800],4.975%,
COCCCNC(=S)NN=C(C)c1ccccn1 [TCMDC-137907],93.04%,
CS(=O)(=O)N1CC2(CCN(CCC(NC(=O)/C=C/c3ccccc3)c3ccc(Cl)c(Cl)c3)CC2)c2ccccc21 (stereo not shown) [TCMDC-141763],8.889%,
CC(=O)c1cccc2c(NC(=O)Nc3ccc4nccc(N5CCN(C)CC5)c4c3)cccc12 [TCMDC-139345],-42.22%,
